Experimental findings from PubChem BioAssay (NCATS) are described below.

Values joined by “and” are separate entries in the source; they are usually repeats but may differ in a detail not shown here. Identical values can stand only once. Results filed as inconclusive are left out. A call without a number means that no potency is given here. Some structures have more than one record in an assay (separate samples or runs), and their calls can disagree. Active and inactive are the calls of the source. Calls come from the whole dose curve; as a rule, active = well fitted inhibition curve with a large enough effect; inconclusive = small, poorly fitted or top-dose-only effect; inactive = flat fitted curve, though single readings scatter. Starred links: 1 amine or outer side, 2 acyl side, 3 side chain; linkers in the order of their positions; H or OH if unused. Positions of bridges follow the written chain, without caps; N, C: chain ends. Non-standard residues stand in square brackets, D forms with d. Residues, ends and D or L forms follow the SMILES beside them. Chains are numbered I, II in the order given. Actinocin(9to1) = Cc1c2oc3c(C)ccc(C(=O)[*:1])c3nc-2c(C(=O)[*:2])c(N)c1=O; NMeV = CN[CH](C(=O)O)C(C)C; Sar = CNCC(=O)O
Potency is the fitted concentration of half-maximal effect.

Chain of Phospholipid hydroperoxide glutathione peroxidase GPX4 (Homo sapiens) (P36969 whole entry, looked up): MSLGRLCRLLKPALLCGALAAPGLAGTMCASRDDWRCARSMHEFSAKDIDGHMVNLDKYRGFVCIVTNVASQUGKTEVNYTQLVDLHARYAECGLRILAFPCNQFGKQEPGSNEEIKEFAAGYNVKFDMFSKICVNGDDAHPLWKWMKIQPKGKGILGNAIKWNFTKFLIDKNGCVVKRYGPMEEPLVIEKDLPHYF

This test addresses Phospholipid hydroperoxide glutathione peroxidase GPX4 (Homo sapiens) (UniProt P36969). Kind of test: Primary qHTS Assay for Inhibitors of Recombinant Selenoprotein Glutathione Peroxidase 4 (GPX4) (AID 1845192). Note: nearly all actives have a fitted effect of over 65% in size. Conditions: recombinant GPX4, GR-coupled NADPH fluorescence, 15 min; series mostly up to 50 µM. The text has this: Assay Provider: Elias S.J. Arner MD PhD.
Department of Medical Biochemistry and Biophysics
Karolinska Institutet, Solna, Stockholm, Sweden
Selenoprotein glutathione peroxidases (GPX), like the ubiquitously expressed GPX1 and the ferroptosis modulator GPX4, enact their antioxidant activities by reducing hydroperoxides using glutathione. […] GPX1 and GPX4 inhibitors have thus shown promise as anti-cancer agents. Existing inhibitors are often promiscuous, or modulate GPX activity only indirectly, so novel direct inhibitors identified through screening against GPX1 and GPX4 could be valuable. Here, we developed optimized glutathione reductase (GR)-coupled GPX assays for the biochemical high-throughput screen (HTS) of almost 12,000 compounds with known mechanisms of action. Initial hits were triaged using a GR counter-screen, assessed for isoform specificity using a separate GPX2 assay, and were assessed for general selenocysteine-targeting activity using a thioredoxin reductase (TXNRD1) assay. With this suite of assays, we identified novel GPX1/GPX2- and GPX4-specific inhibitors and can here present a validated pipeline for future discovery research for selenoprotein-targeting agents.
SEQUENCE No. (e.g., 1, 2, 3, etc.); […] (e.g., Cells, Incubation, Reagent, etc.); VALUE; DESCRIPTION.
1; Reagent 1; 3 uL; 333.33 nM GPx4 enzyme or no enzyme control in 1536-well, black, solid Greiner assay plate.
2; Compound; 25 nL; Kalypsis pin tool (Wako USA) equipped with a 1536-well pin head.
3; Incubation; 30 min; room temperature.
4; Reagent 2; 1 uL; 500 nM GR, 5 mM GSH, 2.5 mM NADPH solution
5; Reagent 3; 1 uL; 2.5 mM CHP in 50% EtOH.
6; Detection; Fluorescence; ViewLux microplate reader, excitation 340 nm and emission 450 nm.
7; Incubation; 15 min; room temperature.
8; Detection; Fluorescence; ViewLux microplate reader, excitation 340 nm and emission 450 nm.
NOTES (numbers refer to Sequence numbers above)
1. 3 µL of 333.33 nM GPX4 and 0.016% BSA in assay buffer (50 mM Tris-HCl, 2 mM EDTA (pH 7.5), 150 mM NaCl) was added to columns 3-48 of 1536-well plates using a BioRAPTR Flying Reagent Dispenser (Let's Go Robotics (LGR), Carlsbad, CA). A no-enzyme control (0.01% BSA in TES assay buffer) was added to columns 1-2.
2. 25 nL, library and DMSO controls were added to each well with a pin tool (Kalypsys).
3. The assay plates were incubated for 30 minutes at room temperature.
4. 1 µL of master mix (500 nM glutathione reductase (GR), 5 mM reduced glutathione (GSH), 2.5 mM NADPH in assay buffer) was added.
5. 1 µL of cumene hydroperoxide (CHP) ([2.5 mM] in 50% EtOH) was then added within 5 minutes to initiate the reaction. Final concentrations were: 200 nM GPX4, 1 mM GSH, 0.5 mM CHP, 0.5 mM NADPH, 100 nM GR, 0.01% BSA.
6. Initial fluorescence readout (t=0) at 340/450 nm was measured using a ViewLux multimodal detector (PerkinElmer, Waltham, MA).
8. Endpoint fluorescence readout (t=15) at 340/450 nm was measured 15 min after room temperature incubation.
On to `CN(C)CC(=O)N1CCC(c2ccc(NC(=O)c3ncc(C#N)[nH]3)c(C3=CCCCC3)c2)CC1`, for which the Potency entry was “inactive”.
As for `Cn1cnc2c(F)c(Nc3ccc(Br)cc3F)c(C(=O)NOCCO)cc21`, the Potency result was “inactive”.
For the compound `CC(C)[C@H](CO)Nc1nc(Nc2cccc(Cl)c2)c2ncn(C(C)C)c2n1`, the Potency entry was “inactive”.
Regarding `Cc1ccc2nc(NCCN)c3ncc(C)n3c2c1`, the Potency is 22.7 µM (active).
Still for that read-out and setting: next, `C[C@H](NC(=O)[C@@H](O)c1cc(F)cc(F)c1)C(=O)N[C@@H]1C(=O)N(C)c2ccccc2-c2ccccc21`: “inactive”; `CC(C)C[C@H](NC(=O)CNC(=O)c1cc(Cl)ccc1Cl)B1OC(=O)CC(CC(=O)O)(C(=O)O)O1` (stereo not given in full): “inactive”; `C[C@H](NCc1ccc(OCc2cccc(F)c2)cc1)C(N)=O`: “inactive”.
Still for that read-out and setting: in the case of `CCCCC(=O)O[C@]1(C(=O)CO)[C@@H](C)C[C@H]2[C@@H]3CCC4=CC(=O)C=C[C@]4(C)[C@@]3(F)[C@@H](O)C[C@@]21C` it was “inactive”; in that of `c1cncc(CN2CCC(n3ncc4c(N5CCOCC5)nc(-c5ccc6[nH]ccc6c5)nc43)CC2)c1`, “inactive”; in that of `NC(=O)Nc1sc(-c2ccc(F)cc2)cc1C(N)=O`, “inactive”.
Same read-out and setting: in the case of `CCCc1nc(C(C)(C)O)c(C(=O)O)n1Cc1ccc(-c2ccccc2-c2nn[nH]n2)cc1` it was “inactive and 17.8 µM (active)”.
`CC(=O)SCC(Cc1ccccc1)C(=O)NCC(=O)OCc1ccccc1` (stereo not given): the Potency result is “inactive”.
In the case of `O=C1NC(O)CCN1[C@@H]1O[C@H](CO)[C@H](O)[C@H]1O` (stereo not given in full), the Potency entry is “inactive”.
The same measure, in the same setting: next, `Cc1cc(Nc2ncc3c(n2)N(C)C(=O)N(c2cc(NC(=O)c4cccc(C(F)(F)F)c4)ccc2C)C3)n(C)n1`: “inactive”; `O=C1c2cccc(O)c2C(=O)c2c(O)cc(CO)cc21`: “inactive”; `CC1=C(C(=O)Nc2cc3cn[nH]c3cc2F)C(c2ccc(Cl)cc2F)N=C(c2ccnc(Cl)c2)N1` (stereo not given): “inactive”.
In the case of `Cn1cc(C[C@@H](N)C(=O)O)c2ccccc21`, the activity change, negative = inhibition is 0.696% [at 9.73 µM] (inactive).
Regarding `Cc1cncc2cccc(S(=O)(=O)N3CCCN(C(=O)CN)C[C@@H]3C)c12`, the Potency result is “inactive”.
For `C=Cc1c(C)c2cc3nc(cc4[nH]c(cc5nc(cc1[nH]2)C(C)=C5CCC(=O)O)c(CCC(=O)OC)c4C)[C@@]1(C)C3=CC=C(C(=O)OC)[C@H]1C(=O)OC`, the Potency entry was “inactive”.
`OC[C@H]1OC(O)C[C@@H](O)[C@H]1O` (stereo not given in full): the Potency entry is “inactive”.
As for `COc1cc(O)c2c(c1)C1OC1C[C@H](O)[C@H](O)C(=O)C=CC[C@H](C)OC2=O` (stereo not given in full), the Potency entry was “inactive”.
The same measure, in the same setting: next, `C=C[C@@H]1CN2CCC1C[C@H]2[C@H](O)c1ccnc2ccc(OC)cc12` (stereo not given in full): “inactive”; `Cc1c2oc3c(C)ccc(C(=O)NC4C(=O)NC(C(C)C)C(=O)N5CCCC5C(=O)N(C)CC(=O)N(C)C(C(C)C)C(=O)OC4C)c3nc-2c(C(=O)NC2C(=O)NC(C(C)C)C(=O)N3CCCC3C(=O)N(C)CC(=O)N(C)C(C(C)C)C(=O)OC2C)c(N)c1=O` (stereo not given) (I: TVP[Sar][NMeV] / II: TVP[Sar][NMeV]; ester I:1-I:C, II:1-II:C; linker I:N-II:N via Actinocin(9to1); configuration not given here): “inactive”.
Still for that read-out and setting: next, `COc1ccc(C[C@@H](C)[C@@H](C)Cc2ccc(OC)c(OC)c2)cc1OC`: “inactive”.
With `Nc1ccn(C[C@@H](CO)OCP(=O)(O)O)c(=O)n1`, the activity change, negative = inhibition is 4.75% [at 0.409 µM] (inactive) and -14.5% [at 9.73 µM] (inactive).
As for `CCCCOc1ccc(C(=O)Nc2ccc(F)cc2F)cc1`, the Potency entry was “inactive”.
As to `COc1cc2c(cc1OC)[C@@H]1C(=O)c3ccc4c(c3O[C@@H]1CO2)C=CC(C)(C)O4`, the Potency result was “inactive”.
Consider `CCc1c(O)cc(O)c(C(=O)c2ccc(OCCN3CCOCC3)c(OC)c2)c1CC(=O)N(CCOC)CCOC`, for which the Potency result is “inactive”.
As for `COc1cc(C)c(Sc2cnc(NC(=O)c3ccc(CNC(C)C(C)(C)C)cc3)s2)cc1C(=O)N1CCN(C(C)=O)CC1` (stereo not given), the Potency result is “inactive”.
`Cc1cc(O)c2c(c1)C(=O)c1cccc(O)c1C2=O`: the Potency result is “inactive”.
`COc1cc2ncnc(Nc3cccc(Br)c3)c2cc1OC`: the Potency entry was “inactive”.
For `CC(C=CC=C(C)C=CC1=C(C)CCCC1(C)C)=CC=CC=C(C)C=CC=C(C)C=CC1=C(C)CCCC1(C)C`, the outcome is “inactive [at 0.409 µM]”.
Turning to `CCC[C@H]1C[C@H](C(=O)N[C@@H]([C@@H]2O[C@@H](SC)[C@@H](O)[C@@H](O)[C@@H]2O)[C@H](C)Cl)N(C)C1`, the Potency entry is “inactive”.
Same read-out and setting: in the case of `N#Cc1cc(NC(=O)Nc2nnc(-c3ccncc3)s2)ccc1-c1cn[nH]c1` it was “inactive”; in that of `CCOc1cc2c(c(F)c1OCC)C(=N)N(CC(=O)c1cc(N3CCOCC3)c(OC)c(C(C)(C)C)c1)C2`, “inactive”; in that of `NC(=O)c1cccc(-c2cccc(OC(=O)NC3CCCCC3)c2)c1`, “inactive”.
As to `C=C(C)[C@@H]1CC[C@]2(C(=O)O)CC[C@]3(C)[C@H](CC[C@@H]4[C@@]5(C)CC[C@H](O)C(C)(C)[C@@H]5CC[C@]43C)[C@@H]12`, the Potency result was “inactive”.
The same measure, in the same setting: in the case of `C[C@@H](Cc1cc2c(c(C(N)=O)c1)N(CCCO)CC2)NCCOc1ccccc1OCC(F)(F)F` it was “inactive”.
For `NC[C@H]1O[C@H](O[C@H]2[C@@H](O)[C@@H](O[C@H]3O[C@H](CO)[C@@H](O)[C@H](N)[C@@H]3O)[C@H](N)C[C@@H]2N)[C@H](N)C[C@H]1O`, the activity change, negative = inhibition was -9.51% [at 9.73 µM] (inactive).
With `C[C@@H]1C(=O)O[C@H]2CC34[C@H]5C[C@@H](C(C)(C)C)C36[C@H](OC(=O)[C@@H]6O)O[C@@]4(C(=O)O5)[C@]21O` (stereo not given in full), the Potency entry was “inactive”.
